The record followed here is the supplement of paper PMC12067093, “Discovery and optimisation of a covalent ligand for TRIM25 and its application to targeted protein ubiquitination” (Chemical Science, 2025).

Compound in the test: Cc1cc(ccc1-c1ccccc1)C(=O)N1CCCN(CC1)C(=O)CCl [compound 10]
The test can be described thus: probe-labelled cysteine peptide fold change vs DMSO (competition) (log2 fold change); higher = less target engagement (more negative = stronger competition). The note with it: THP-1, incubation time: 4 h.

About 21,000 targets were measured; listed, in parts, are those with the largest changes and a random draw of the rest.
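Note: competitive profiling in live THP-1 cells: cysteine peptides tagged with an iodoacetamide desthiobiotin (IA-DTB) probe, intensity after compound treatment relative to DMSO-treated cells.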

Chain of UniProt P49458 (P49458 whole entry, looked up): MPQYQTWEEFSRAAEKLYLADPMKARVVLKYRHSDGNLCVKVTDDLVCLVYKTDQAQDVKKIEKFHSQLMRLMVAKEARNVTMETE
Chain of UniProt Q9UGU0 (Q9UGU0 whole entry, looked up): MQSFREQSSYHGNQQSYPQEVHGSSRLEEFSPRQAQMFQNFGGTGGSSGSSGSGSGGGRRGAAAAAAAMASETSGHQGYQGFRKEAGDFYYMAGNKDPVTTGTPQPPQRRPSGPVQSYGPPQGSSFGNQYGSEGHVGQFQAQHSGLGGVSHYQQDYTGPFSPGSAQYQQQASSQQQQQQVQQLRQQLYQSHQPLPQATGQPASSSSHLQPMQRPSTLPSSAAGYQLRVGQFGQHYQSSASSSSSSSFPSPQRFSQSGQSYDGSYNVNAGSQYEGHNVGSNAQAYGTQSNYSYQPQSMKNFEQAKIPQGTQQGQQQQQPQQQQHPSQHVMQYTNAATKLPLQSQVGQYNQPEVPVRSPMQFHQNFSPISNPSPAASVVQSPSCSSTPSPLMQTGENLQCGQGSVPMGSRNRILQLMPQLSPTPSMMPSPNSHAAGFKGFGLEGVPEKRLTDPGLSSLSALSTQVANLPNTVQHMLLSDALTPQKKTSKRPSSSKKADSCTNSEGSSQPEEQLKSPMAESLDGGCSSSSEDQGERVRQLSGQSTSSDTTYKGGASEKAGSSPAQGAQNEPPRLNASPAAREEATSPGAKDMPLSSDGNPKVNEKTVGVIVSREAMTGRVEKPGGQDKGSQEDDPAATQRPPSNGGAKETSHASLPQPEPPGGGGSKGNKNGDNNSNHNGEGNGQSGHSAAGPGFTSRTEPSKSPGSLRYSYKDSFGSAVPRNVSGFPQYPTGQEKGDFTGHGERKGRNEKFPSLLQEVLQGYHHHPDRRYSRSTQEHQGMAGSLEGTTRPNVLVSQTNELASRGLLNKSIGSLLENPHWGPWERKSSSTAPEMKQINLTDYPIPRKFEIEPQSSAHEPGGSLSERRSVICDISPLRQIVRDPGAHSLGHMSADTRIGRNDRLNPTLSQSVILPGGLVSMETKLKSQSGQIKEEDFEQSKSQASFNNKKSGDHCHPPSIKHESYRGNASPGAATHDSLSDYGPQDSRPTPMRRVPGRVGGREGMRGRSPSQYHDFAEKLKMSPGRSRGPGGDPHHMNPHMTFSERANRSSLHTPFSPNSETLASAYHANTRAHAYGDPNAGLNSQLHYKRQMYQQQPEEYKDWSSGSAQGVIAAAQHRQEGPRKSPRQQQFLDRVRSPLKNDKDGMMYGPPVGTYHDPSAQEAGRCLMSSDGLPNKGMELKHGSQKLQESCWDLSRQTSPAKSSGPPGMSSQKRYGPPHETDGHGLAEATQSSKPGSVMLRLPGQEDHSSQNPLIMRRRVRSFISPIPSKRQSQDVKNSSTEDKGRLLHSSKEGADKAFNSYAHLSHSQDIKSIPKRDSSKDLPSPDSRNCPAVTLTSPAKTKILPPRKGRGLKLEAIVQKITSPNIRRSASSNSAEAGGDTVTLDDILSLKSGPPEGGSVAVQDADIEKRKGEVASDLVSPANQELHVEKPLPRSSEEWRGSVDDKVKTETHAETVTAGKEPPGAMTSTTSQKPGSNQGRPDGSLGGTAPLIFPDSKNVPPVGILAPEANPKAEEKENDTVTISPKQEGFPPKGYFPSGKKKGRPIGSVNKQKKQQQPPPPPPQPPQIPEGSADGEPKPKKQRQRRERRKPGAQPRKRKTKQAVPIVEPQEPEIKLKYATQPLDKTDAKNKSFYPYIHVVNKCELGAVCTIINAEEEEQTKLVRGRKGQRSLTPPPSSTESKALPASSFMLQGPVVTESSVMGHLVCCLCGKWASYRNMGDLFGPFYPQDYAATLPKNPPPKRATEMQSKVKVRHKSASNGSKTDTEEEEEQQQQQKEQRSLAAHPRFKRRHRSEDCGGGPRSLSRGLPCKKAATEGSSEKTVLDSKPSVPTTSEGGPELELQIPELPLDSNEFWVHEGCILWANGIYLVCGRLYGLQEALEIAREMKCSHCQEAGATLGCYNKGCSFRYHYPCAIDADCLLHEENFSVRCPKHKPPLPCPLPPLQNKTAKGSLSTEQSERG
Chain of UniProt P23497 (P23497 whole entry, looked up): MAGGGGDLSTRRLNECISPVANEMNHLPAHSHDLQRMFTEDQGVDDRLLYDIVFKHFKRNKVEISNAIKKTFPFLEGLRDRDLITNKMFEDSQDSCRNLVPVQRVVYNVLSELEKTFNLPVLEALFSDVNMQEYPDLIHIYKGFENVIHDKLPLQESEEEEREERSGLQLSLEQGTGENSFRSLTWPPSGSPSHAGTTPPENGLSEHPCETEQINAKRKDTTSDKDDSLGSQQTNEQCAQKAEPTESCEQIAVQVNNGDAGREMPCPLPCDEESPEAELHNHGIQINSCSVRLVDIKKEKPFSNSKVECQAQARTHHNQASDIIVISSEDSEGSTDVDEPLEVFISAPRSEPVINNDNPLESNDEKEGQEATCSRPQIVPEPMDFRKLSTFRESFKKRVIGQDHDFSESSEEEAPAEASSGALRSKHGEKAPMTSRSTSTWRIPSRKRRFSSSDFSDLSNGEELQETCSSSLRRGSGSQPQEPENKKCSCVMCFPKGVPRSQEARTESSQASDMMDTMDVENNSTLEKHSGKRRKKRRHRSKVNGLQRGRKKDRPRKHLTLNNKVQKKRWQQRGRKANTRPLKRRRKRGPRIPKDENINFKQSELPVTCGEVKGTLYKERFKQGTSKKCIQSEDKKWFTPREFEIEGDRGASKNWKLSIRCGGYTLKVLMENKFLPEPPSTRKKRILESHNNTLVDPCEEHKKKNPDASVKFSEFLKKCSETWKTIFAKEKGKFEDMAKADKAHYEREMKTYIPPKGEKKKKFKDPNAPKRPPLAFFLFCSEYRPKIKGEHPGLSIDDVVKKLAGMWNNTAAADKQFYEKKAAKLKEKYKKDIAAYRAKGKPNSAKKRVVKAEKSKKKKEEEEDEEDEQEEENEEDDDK
Chain of UniProt O76094 (O76094 whole entry, looked up): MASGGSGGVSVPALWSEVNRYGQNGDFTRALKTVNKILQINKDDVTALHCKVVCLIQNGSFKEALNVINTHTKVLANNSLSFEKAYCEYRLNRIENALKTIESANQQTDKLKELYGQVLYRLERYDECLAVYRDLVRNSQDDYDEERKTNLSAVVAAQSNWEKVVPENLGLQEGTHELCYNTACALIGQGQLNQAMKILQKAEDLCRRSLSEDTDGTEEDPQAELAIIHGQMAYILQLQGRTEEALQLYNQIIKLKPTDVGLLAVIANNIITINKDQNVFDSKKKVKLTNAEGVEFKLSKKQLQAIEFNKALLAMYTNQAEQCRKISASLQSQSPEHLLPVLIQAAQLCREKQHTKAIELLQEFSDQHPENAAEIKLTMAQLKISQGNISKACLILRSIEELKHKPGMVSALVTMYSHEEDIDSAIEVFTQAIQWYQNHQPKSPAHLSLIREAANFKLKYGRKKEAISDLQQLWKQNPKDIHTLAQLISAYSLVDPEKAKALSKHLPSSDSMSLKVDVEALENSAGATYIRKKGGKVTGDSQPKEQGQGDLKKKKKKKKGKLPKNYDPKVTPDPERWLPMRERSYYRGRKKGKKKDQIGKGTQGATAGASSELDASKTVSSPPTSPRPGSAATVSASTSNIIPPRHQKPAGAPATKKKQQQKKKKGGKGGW
Chain of UniProt P21980 (P21980 whole entry): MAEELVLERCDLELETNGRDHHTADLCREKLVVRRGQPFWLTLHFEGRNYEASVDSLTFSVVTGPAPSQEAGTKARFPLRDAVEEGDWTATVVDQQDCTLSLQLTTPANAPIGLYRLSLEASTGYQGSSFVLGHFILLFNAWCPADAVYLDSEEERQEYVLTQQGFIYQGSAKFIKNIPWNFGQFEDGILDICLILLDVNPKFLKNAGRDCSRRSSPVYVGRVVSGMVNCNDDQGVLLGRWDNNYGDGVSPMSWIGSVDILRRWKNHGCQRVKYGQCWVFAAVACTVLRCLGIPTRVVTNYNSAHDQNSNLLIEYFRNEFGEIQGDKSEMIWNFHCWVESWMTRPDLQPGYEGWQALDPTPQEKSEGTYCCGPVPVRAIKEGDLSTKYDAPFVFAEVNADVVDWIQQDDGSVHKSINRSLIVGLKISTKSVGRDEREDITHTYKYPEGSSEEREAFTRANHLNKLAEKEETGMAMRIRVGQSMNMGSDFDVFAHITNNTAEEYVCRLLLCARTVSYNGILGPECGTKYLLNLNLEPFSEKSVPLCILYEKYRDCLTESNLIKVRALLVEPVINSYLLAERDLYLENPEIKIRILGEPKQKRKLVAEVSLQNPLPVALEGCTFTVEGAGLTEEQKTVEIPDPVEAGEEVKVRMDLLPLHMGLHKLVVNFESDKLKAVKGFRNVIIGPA
Chain of UniProt Q8NE00 (Q8NE00 whole entry): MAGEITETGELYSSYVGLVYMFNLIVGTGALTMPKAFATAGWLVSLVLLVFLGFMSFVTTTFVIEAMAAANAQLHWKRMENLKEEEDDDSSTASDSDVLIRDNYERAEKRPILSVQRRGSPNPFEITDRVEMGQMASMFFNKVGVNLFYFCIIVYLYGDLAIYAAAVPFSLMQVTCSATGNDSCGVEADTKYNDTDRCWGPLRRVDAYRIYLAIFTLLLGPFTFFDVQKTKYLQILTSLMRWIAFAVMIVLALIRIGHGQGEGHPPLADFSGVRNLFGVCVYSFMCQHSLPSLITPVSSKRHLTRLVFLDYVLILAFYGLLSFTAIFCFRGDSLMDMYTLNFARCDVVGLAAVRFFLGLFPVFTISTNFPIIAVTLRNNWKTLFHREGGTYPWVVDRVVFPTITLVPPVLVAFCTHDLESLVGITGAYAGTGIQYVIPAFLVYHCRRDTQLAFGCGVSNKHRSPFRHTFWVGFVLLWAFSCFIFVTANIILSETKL
Chain of UniProt Q17R31 (Q17R31 whole entry, looked up): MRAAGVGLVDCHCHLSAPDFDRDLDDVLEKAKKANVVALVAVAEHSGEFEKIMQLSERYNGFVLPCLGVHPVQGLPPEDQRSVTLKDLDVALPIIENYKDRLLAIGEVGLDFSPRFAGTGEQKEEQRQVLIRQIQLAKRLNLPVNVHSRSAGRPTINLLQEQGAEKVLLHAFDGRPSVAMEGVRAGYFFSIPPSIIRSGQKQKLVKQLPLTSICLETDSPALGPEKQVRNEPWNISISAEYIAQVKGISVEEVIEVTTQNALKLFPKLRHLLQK

Take “TMEM104_Q8NE00_455_DTQLAFGCGVSNK (UniProt Q8NE00)”: the “probe-labelled cysteine peptide fold change” value by setting is: (10 µM) -0.127; (50 µM) -0.346.
With “THG1L_Q9NWX6_47_DFEADDTCLAHCWVVVR (UniProt Q9NWX6)”, the “probe-labelled cysteine peptide fold change” value (10 µM) is -0.0809 and the “probe-labelled cysteine peptide fold change” value (50 µM) is 0.0136.
Taken in the same sequence, the figures for “TDRD7_Q8NHU6_1029_CNQWSEEASMVFR (UniProt Q8NHU6)” were -0.175 and -0.845.
On to “SRP9_P49458_48_VTDDLVCLVYK (UniProt P49458)”, for which the “probe-labelled cysteine peptide fold change” value (10 µM) was 0.216 and the “probe-labelled cysteine peptide fold change” value (50 µM) is -0.255.
“SRPRB_Q9Y5M8_246_EFEFSQLPLKVEFLECSAK (UniProt Q9Y5M8)”: the “probe-labelled cysteine peptide fold change” value (10 µM) is -0.354 and the “probe-labelled cysteine peptide fold change” value (50 µM) is -1.1.
Consider “ST14_Q9Y5Y6_268_SFDLASCDER (UniProt Q9Y5Y6)”, for which the “probe-labelled cysteine peptide fold change” value was -0.0626 (10 µM) and -1.09 (50 µM).
With “TOP1_P11387_504_AGNEKEEGETADTVGCCSLR (UniProt P11387)”, the “probe-labelled cysteine peptide fold change” value runs as follows: (10 µM) -0.0614; (50 µM) -1.22.
As to “SORL1_Q92673_752_LEGELVPCPLAEENEFILYAVR (UniProt Q92673)”, the “probe-labelled cysteine peptide fold change” value was found to be 0.124 (10 µM) and 0.148 (50 µM).
As for “SP100_P23497_266+270_EMPCPLPCDEESPEAELHNHGIQINSCSVR (UniProt P23497)”, the “probe-labelled cysteine peptide fold change” value by setting is: (10 µM) -0.396; (50 µM) -1.25.
As to “TOE1_Q96GM8_371_KQVCGDSIKPEETEQEVAADETR (UniProt Q96GM8)”, the “probe-labelled cysteine peptide fold change” value (10 µM) is -0.0655 and the “probe-labelled cysteine peptide fold change” value (50 µM) was -0.661.
The corresponding values for “TNFAIP2_Q03169_429_ANVIANINNCLSFR (UniProt Q03169)” are -0.0434 and 0.184.
With “STXBP1_P61764_110_AAHVFFTDSCPDALFNELVK (UniProt P61764)”, the “probe-labelled cysteine peptide fold change” value reads like this: (10 µM) 0.24; (50 µM) 0.527.
For the target “THOC5_Q13769_282_HLPPPLYVLFVQATAYGQACDK (UniProt Q13769)”, the “probe-labelled cysteine peptide fold change” value (10 µM) amounted to 0.435 and the “probe-labelled cysteine peptide fold change” value (50 µM) amounted to 1.48.
The corresponding values for “TET3_O43151_1381_GKPWSPCK (UniProt O43151)” are -0.379 and -1.3.
The corresponding values for “SP3_Q02447_683_KFVCPECSK (UniProt Q02447)” are 0.188 and 0.33.
As for “STXBP2_Q15833_110_AAHIFFTDTCPEPLFSELGR (UniProt Q15833)”, the “probe-labelled cysteine peptide fold change” value (10 µM) was found to be 0.0186 and the “probe-labelled cysteine peptide fold change” value (50 µM) is 0.272.
Taken in the same sequence, the figures for “TBCCD1_Q9NVR7_337_CNESFIYLLSPLR (UniProt Q9NVR7)” were 0.178 and 0.422.
On to “TNPO3_Q9Y5L0_580_ITECLSELCSVQVMALKK (UniProt Q9Y5L0)”, for which the “probe-labelled cysteine peptide fold change” value is -0.00843 (10 µM) and -0.267 (50 µM).
Taken in the same sequence, the figures for “SORD_Q00796_165_LPDNVTFEEGALIEPLSVGIHACR (UniProt Q00796)” were 0.00881 and 0.188.
Regarding “TARS_P26639_261_CGPLIDLCR (UniProt P26639)”, the “probe-labelled cysteine peptide fold change” value runs as follows: (10 µM) 0.0971; (50 µM) 0.248.
The corresponding values for “TEP1_Q99973_692_TVLVYLTDANADRLCPK (UniProt Q99973)” are -0.328 and -0.442.
Taken in the same sequence, the figures for “TOE1_Q96GM8_80_SLLNQCIEER (UniProt Q96GM8)” were -0.52 and -2.28.
In the case of “TBC1D15_Q8TC07_184_YVVLCESPQDKR (UniProt Q8TC07)”, the “probe-labelled cysteine peptide fold change” value was 0.0621 (10 µM) and -0.0543 (50 µM).
Taken in the same sequence, the figures for “TAF6_P49848_235_EITEACVGSCEAK (UniProt P49848)” were -0.193 and -1.67.
Taken in the same sequence, the figures for “TMEM147_Q9BVK8_116_CIPLWVGAR (UniProt Q9BVK8)” were -0.0315 and -0.102.
Taken in the same sequence, the figures for “STRADA_Q7RTN6_107_INLEACSNEMVTFLQGELHVSK (UniProt Q7RTN6)” were 0.391 and 0.345.
As for “TGS1_Q96RS0_357_ECPASGQSEPR (UniProt Q96RS0)”, the “probe-labelled cysteine peptide fold change” value (10 µM) was -0.00223 and the “probe-labelled cysteine peptide fold change” value (50 µM) is 0.216.
As to “SUN2_Q9UH99_601_VILQPDVHPGNCWAFQGPQGFAVVR (UniProt Q9UH99)”, the “probe-labelled cysteine peptide fold change” value reads like this: (10 µM) 0.0264; (50 µM) 0.295.
Taken in the same sequence, the figures for “SPAG9_O60271_1210_VTPGTFIPYCSMAHAQLCFHGHR (UniProt O60271)” were 0.231 and 1.04.
In the case of “TCF20_Q9UGU0_1795_SEDCGGGPR (UniProt Q9UGU0)”, the “probe-labelled cysteine peptide fold change” value runs as follows: (10 µM) -0.142; (50 µM) -0.0709.
Taken in the same sequence, the figures for “TGM2_P21980_371_SEGTYCCGPVPVR (UniProt P21980)” were 0.00473 and -0.293.
On to “SON_P18583_92_CVSVQTDPTDEIPTKK (UniProt P18583)”, for which the “probe-labelled cysteine peptide fold change” value was -0.351 (10 µM) and -1.24 (50 µM).
On to “TATDN3_Q17R31_66_YNGFVLPCLGVHPVQGLPPEDQR (UniProt Q17R31)”, for which the “probe-labelled cysteine peptide fold change” value is, setting by setting: (10 µM) 0.0121; (50 µM) 1.04.
The corresponding values for “STK11_Q15831_418_ACSASSK (UniProt Q15831)” are -0.73 and -1.42.
Taken in the same sequence, the figures for “TESC_Q96BS2_213_FLNMETMALCH (UniProt Q96BS2)” were -0.431 and -1.46.
The corresponding values for “TK1_P04183_206_ENCPVPGKPGEAVAAR (UniProt P04183)” are -0.0233 and -0.211.
Turning to “STX12_Q86Y82_29_DFSSIIQTCSGNIQR (UniProt Q86Y82)”, the “probe-labelled cysteine peptide fold change” value was determined as 0.143 (10 µM) and 0.0626 (50 µM).
Taken in the same sequence, the figures for “TBL3_Q12788_526_GLWCVQFSPMDQVLATASADGTIK (UniProt Q12788)” were 0.119 and 0.0335.
The corresponding values for “SRP72_O76094_54_VVCLIQNGSFK (UniProt O76094)” are 0.0906 and -0.275.
As to “STK11_Q15831_210_ISDLGVAEALHPFAADDTCR (UniProt Q15831)”, the “probe-labelled cysteine peptide fold change” value was -0.252 (10 µM) and -0.136 (50 µM).
